From PubChem BioAssay come the findings set out here.

Calls of active or inactive are those of the source.

Assay [1] is described as follows: small molecules captured by biotinylated probe aFSTL3 – biochemical, small-molecule microarray, fluorescence 635/667, stem cell growth factor project, primary screen (AID 1064).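 Note: measures binding of the biotinylated anti-FSTL3 antibody to printed compounds.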 As to conditions: higher = more signal.
Assay [2] in a line: binders from COS7 lysate, DM2A8 probe, primary screen, torsin A project, cell lysate, small-molecule microarray, fluorescence 635/667 (AID 1065). To be noted: higher = more signal, COS7 lysate expressing mutant human TOR1A.
Assay [3] in a line: small molecules captured by biotinylated probe aFGF2 – biochemical, small-molecule microarray, fluorescence 635/667, stem cell growth factor project, primary screen (AID 1067).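 Note: measures binding of biotinylated aFGF2 protein to printed compounds on slides; z-score merges feature fluorescence and signal-to-noise across triplicate slides.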 To be noted: higher = more signal.
A short description of assay [4]: small molecules captured by biotinylated probe aFGF10 – biochemical, small-molecule microarray, fluorescence 635/667, stem cell growth factor project, primary screen (AID 1071).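 Note: score merges 667 nm spot intensity and signal to noise from triplicate slides.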 As to conditions: higher = more signal.
Assay [5] addresses Neurogenic locus notch homolog protein 2 (Homo sapiens) (UniProt Q04721). Put plainly: small molecules binding Notch2 protein – biochemical, small-molecule microarray, 635 nm fluorescence, stem cell growth factors, primary screen (AID 1073). As to conditions: higher = more signal.
Assay [6] has as its target Pro-neuregulin-1, membrane-bound isoform (Homo sapiens) (UniProt Q02297). The experiment in a line: small molecules binding neuregulin-1 protein – biochemical, small-molecule microarray, fluorescence 635/667, psychiatric disease protein project, primary screen (AID 1075).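 Note: score combines 667 nm spot fluorescence with signal to noise.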 As to conditions: NRG1 binding, 635 nm fluorescence, higher = more signal.
Assay [7] deals with Neuregulin-1 EGF-like domain. Put plainly: small molecules binding NRG1 EGF domain – biochemical, small-molecule microarray, 635 nm fluorescence, primary screen (AID 1081).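 Note: binding of the protein to compounds printed on small-molecule microarray slides.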 To be noted: higher = more signal.
Assay [8] in a line: FRG1 expression reporter modulators in myotubes – cell-based, C2C12 myotubes, firefly/Renilla luciferase, luminescence, FRG1 inhibition for FSHD, primary screen (AID 1084). As to conditions: FRG1 promoter luciferase, higher = more signal, called active from +8 up or from −8 down.
The nature of assay [9]: small molecules captured by biotinylated probe aFST – biochemical, small-molecule microarray, fluorescence 635/667, stem cell growth factor project, primary screen (AID 1086).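 Note: score merges 667 nm fluorescence with signal-to-noise of each printed compound spot.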 As to conditions: higher = more signal.
A short description of assay [10]: binders of probe aHhip on microarray, primary screen, stem cell growth factor project, biochemical, small-molecule microarray, fluorescence 635/667 (AID 1087).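 Note: score merges spot fluorescence at 667nm with spot signal to noise ratio.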 To be noted: higher = more signal.
The subject of assay [11] is PRMT1 (protein arginine N-methyltransferase 1). Put plainly: small molecules binding arginine methyltransferase PRMT1 – biochemical, small-molecule microarray, 635 nm fluorescence, primary screen (AID 1088).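 Note: binding of Prmt1 protein to compounds spotted on small-molecule microarray slides.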 To be noted: higher = more signal.
Assay [12] can be described thus: growth effects on S. cerevisiae YJM789 – YJM789 clinical isolate, OD600, 24 h, basal, primary screen (AID 1089).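 Note: growth of clinical yeast isolate S. cerevisiae YJM 789 seeded 1000 cells per well; test concentration not given here.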 To be noted: higher = more signal, called active from +8 up or from −8 down.
Assay [13] can be described thus: S. pombe growth modifiers, basal conditions – strain 972, OD600, 24 h, no modulator, primary screen (AID 1090).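 Note: basal condition with compound alone and no growth modifier present; test concentration not given here.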 To be noted: S. pombe 972 growth, higher = more signal, called active from +8 up or from −8 down.
Assay [14] in a line: budding yeast growth modifiers under rapamycin – strain BY4716, OD600, 96 h, primary screen (AID 1091). Note: test concentration not given here. To be noted: S. cerevisiae BY4716 + rapamycin, higher = more signal, called active from +8 up or from −8 down.
The target of assay [15] is Torsin-1A-interacting protein 2 (Homo sapiens) (UniProt Q8NFQ8). Put plainly: small molecules binding lysate-expressed LULL1 – cell lysate, human LULL1 lysate, 635/667 nm fluorescence, primary screen (AID 1092).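 Note: probe is lysate of COS7 cells overexpressing human LULL1; score merges per-feature 667 nm fluorescence with signal-to-noise.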 To be noted: small-molecule microarray, hLULL1 lysate binding, 635 nm fluorescence; higher = more signal.
Chain of Torsin-1A-interacting protein 2 (Homo sapiens) (Q8NFQ8 whole entry, looked up): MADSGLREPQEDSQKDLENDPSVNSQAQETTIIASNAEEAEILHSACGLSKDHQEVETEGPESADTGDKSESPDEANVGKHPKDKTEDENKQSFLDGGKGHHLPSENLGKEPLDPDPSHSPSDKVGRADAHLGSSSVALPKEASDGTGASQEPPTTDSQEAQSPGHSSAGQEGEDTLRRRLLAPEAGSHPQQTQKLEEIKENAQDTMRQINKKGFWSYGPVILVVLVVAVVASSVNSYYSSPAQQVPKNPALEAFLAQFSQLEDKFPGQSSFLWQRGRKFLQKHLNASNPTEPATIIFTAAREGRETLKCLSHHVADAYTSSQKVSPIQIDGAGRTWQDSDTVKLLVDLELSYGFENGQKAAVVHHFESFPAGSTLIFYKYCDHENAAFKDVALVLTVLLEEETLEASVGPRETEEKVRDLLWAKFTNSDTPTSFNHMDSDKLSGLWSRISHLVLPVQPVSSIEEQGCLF
A short description of assay [16]: optical density change of DRC41 E. coli – strain DRC41, OD650, 24 h, E. coli filamentation project, primary screen (AID 1093).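 Note: MC1000 strain lacking acrAB efflux and sulA so SOS filamentation is blocked; test concentration not given here.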 As to conditions: E. coli DRC41 growth, higher = more signal, called active from +8 up or from −8 down.
Assay [17] in a line: probe aLefty2 binding to arrayed compounds – biochemical, biotinylated probe, 635/667 nm fluorescence, primary screen (AID 1094).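 Note: score merges spot fluorescence near 667 nm with spot signal-to-noise ratio.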 To be noted: small-molecule microarray, higher = more signal.
For assay [18], the system named is Noggin (protein binding on small-molecule microarray). The experiment in a line: small molecules binding Noggin protein – biochemical, 635/667 nm fluorescence, primary screen (AID 1095).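 Note: score merges 667 nm feature fluorescence with signal to noise over triplicate slides.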 To be noted: 635 nm fluorescence, higher = more signal.
Assay [19] concerns the target Neurogenic locus notch homolog protein 3 (Homo sapiens) (UniProt Q9UM47). The experiment in a line: small molecules binding NOTCH3 protein – biochemical, 635/667 nm fluorescence, primary screen (AID 1096). To be noted: small-molecule microarray, 635 nm fluorescence, higher = more signal.
A short description of assay [20]: probe aEGFR binding to arrayed compounds – biochemical, biotinylated probe, 635/667 nm fluorescence, primary screen (AID 1097).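 Note: probe is a biotinylated anti-EGFR antibody binding compounds printed on slides; score combines fluorescence near 667 nm and signal to noise of each spot.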 As to conditions: small-molecule microarray, higher = more signal.

Chain of Pro-neuregulin-1, membrane-bound isoform (Homo sapiens) (Q02297 whole entry, looked up, the tested form may be a part, canonical isoform): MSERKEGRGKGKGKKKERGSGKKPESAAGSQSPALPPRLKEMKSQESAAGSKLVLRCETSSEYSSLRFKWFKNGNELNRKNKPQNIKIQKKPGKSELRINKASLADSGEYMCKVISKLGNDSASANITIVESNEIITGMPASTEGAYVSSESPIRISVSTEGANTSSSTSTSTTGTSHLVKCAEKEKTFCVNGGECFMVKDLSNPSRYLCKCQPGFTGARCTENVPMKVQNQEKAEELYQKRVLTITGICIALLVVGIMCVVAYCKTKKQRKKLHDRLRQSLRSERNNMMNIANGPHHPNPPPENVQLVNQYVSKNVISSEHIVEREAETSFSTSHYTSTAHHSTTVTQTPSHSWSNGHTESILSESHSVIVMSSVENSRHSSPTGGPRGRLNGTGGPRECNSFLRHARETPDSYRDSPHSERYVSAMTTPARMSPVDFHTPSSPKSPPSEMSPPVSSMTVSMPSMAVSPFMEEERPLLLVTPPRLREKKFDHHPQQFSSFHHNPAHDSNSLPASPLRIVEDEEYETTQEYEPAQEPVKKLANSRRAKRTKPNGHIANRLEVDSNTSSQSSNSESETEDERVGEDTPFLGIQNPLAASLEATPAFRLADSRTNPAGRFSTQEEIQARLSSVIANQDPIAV
Chain of Neurogenic locus notch homolog protein 2 (Homo sapiens) (Q04721 whole entry, looked up, canonical isoform): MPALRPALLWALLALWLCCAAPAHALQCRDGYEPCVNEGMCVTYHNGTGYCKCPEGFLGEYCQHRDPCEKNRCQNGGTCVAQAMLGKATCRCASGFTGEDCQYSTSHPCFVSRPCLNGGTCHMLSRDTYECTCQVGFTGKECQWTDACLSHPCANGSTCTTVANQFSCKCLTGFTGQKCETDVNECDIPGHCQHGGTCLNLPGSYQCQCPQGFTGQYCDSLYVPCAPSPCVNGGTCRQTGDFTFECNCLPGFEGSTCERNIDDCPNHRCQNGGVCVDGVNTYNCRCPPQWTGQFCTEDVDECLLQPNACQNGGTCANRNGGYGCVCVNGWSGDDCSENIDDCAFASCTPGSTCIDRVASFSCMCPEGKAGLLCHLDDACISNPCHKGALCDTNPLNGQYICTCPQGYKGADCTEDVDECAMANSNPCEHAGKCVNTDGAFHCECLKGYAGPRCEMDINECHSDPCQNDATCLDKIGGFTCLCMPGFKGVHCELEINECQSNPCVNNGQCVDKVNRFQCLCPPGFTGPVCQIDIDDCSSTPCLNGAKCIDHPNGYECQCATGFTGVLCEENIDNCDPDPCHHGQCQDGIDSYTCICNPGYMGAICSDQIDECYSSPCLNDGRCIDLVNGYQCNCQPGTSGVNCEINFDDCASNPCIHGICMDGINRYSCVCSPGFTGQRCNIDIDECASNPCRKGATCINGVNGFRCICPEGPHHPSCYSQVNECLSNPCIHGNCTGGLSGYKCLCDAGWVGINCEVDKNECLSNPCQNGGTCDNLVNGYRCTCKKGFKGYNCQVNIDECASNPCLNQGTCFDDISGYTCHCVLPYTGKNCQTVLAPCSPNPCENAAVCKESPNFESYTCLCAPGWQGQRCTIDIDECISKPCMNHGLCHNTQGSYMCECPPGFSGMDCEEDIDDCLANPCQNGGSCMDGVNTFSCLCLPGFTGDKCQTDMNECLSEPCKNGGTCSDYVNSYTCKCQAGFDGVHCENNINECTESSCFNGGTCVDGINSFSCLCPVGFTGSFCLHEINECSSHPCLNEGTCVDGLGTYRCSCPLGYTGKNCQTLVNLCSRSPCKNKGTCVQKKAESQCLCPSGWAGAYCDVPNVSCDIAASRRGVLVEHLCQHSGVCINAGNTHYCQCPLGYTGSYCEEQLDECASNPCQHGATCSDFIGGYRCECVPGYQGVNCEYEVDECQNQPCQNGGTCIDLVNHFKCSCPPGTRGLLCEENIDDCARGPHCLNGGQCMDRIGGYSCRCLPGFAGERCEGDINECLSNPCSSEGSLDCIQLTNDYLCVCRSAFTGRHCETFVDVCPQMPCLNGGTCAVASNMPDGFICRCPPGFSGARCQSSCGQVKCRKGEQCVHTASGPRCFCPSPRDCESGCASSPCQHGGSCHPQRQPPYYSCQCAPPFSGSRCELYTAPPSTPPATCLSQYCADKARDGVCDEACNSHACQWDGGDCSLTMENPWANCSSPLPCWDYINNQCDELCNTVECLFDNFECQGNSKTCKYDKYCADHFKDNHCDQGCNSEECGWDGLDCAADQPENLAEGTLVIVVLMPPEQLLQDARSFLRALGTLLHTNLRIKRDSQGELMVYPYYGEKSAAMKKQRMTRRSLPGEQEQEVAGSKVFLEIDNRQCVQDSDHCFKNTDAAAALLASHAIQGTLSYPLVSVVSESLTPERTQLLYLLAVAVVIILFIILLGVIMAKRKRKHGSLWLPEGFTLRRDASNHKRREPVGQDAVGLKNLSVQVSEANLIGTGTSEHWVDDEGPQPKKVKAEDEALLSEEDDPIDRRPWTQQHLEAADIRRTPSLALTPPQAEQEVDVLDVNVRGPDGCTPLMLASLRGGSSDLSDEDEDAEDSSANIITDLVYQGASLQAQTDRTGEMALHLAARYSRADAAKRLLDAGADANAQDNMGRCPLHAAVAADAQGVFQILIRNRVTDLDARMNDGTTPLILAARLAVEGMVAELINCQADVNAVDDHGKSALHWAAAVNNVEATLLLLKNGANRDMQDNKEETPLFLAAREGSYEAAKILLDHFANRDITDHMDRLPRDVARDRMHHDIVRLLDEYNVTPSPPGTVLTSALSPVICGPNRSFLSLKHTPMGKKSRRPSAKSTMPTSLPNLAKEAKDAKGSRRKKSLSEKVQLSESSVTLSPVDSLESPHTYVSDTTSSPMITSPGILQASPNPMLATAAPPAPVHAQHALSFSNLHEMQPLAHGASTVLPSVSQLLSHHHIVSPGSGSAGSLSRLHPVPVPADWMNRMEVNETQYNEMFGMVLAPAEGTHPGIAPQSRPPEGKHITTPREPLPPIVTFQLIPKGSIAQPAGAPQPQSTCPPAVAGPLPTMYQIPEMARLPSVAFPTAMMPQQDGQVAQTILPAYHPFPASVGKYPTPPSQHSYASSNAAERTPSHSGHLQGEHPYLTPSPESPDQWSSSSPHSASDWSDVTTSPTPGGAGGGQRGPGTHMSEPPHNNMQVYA

`O=C1[C@@H]2[C@@H](CC(COc3ccccc3)=C3[C@@H](CCc4ccccc4)OB(O)C[C@@H]32)C(=O)N1Cc1ccccc1`: the composite z-score in [1] was -0.559; in assay [2], 0.242; in assay [3], -0.0737; in assay [4] it was 0.265; in assay [5] it was 0.697; in [6] it was 0.81. Also, the composite z-score in assay [7] is -0.113; in assay [9] it was 0.531; in assay [10], -0.289; in assay [11], -0.0537; in assay [15] it was 0.828; in assay [17], -0.274. Moreover, the composite z-score in assay [18] is 0.204; in assay [19] it was 0.359; in assay [20] it was -0.116. Further, the z-score in [8] was 0.0109 (inactive); in assay [12], -0.402 (inactive); in assay [13], -1.04 (inactive); in assay [14], 0.297 (inactive); in [16], -0.874 (inactive).
In the case of `CC(=O)NCCCC[C@@H]1NC(=O)[C@@H]2C[C@H](C(=O)NCCCCCCN)[C@H](c3cccc(OCCO)c3)N2C1=O`, the composite z-score is 0.501 in assay [1]; 0.43 in assay [2]; -0.0336 in [3]; 0.281 in assay [4]; -0.149 in assay [5]; 1.63 in assay [6]. Moreover, the composite z-score is 1.08 in [7]; -0.0064 in assay [9]; -0.0296 in assay [10]; 0.858 in [11]; 2.3 in assay [15]; -0.0554 in assay [17]. Besides, the composite z-score was 0.271 in [18], -0.239 in assay [19] and -0.175 in assay [20]. Further, the z-score in assay [8] is 2.15 (inactive); in assay [12] it was 0.119 (inactive); in assay [13] it was -0.646 (inactive); in [14], -0.831 (inactive); in assay [16], -0.314 (inactive).
`C=C(CCCC)/C(=C/C[C@H](OC(C)=O)c1ccc(OCCO)cc1)c1cc(C(=O)OC)ccc1OC`: the composite z-score in assay [1] was -0.321; in [2], -0.137; in assay [3], 0.0057; in assay [4], 0.674; in assay [5], -0.0254; in assay [6], 1.04. Further, the composite z-score in assay [7] is 1; in assay [9], -0.28; in assay [10], -0.179; in assay [11], 1.25; in assay [15], 2.36; in assay [17] it was -0.0238. Moreover, the figures for the composite z-score in [18], in assay [19] and in assay [20] were 0.917, 0.563 and -0.115, respectively. The z-score in [8] is 8.65 (active); in assay [12] it was 0.966 (inactive); in assay [13] it was -0.628 (inactive); in assay [14], -0.59 (inactive); in [16], 0.54 (inactive).
Regarding `CCCCC=C[C@@H](NC(=O)c1ccccc1)c1ccccc1`, the composite z-score amounted to 0.277 in [1]; 0.241 in assay [2]; 0.0011 in assay [3]; 0.356 in [4]; 1.21 in [5]; 0.868 in assay [6]. Besides, the composite z-score in assay [7] is 1.02; in assay [9] it was 0.866; in assay [10] it was -0.206; in [11] it was 1.04; in assay [15] it was 3.51; in assay [17], -0.0261. The composite z-score is -0.328 in [18], 1.09 in assay [19] and 0.0488 in assay [20]. In addition, the z-score in assay [8] was 1.03 (inactive); in assay [12] it was 0.409 (inactive); in [13] it was 0.336 (inactive); in assay [14], 0.889 (inactive); in [16], -1.37 (inactive).
Take `COCC(=C=CC[C@@H](O)c1cccc(OCCO)c1)CCO`: the composite z-score in [1] is -0.117; in assay [2], 0.0969; in assay [3], -0.11; in assay [4] it was 0.674; in assay [5] it was 0.234; in assay [6] it was 0.678. Also, the composite z-score in assay [7] was 1.02; in assay [9], 0.101; in assay [10], -0.0074; in assay [11], 0.783; in assay [15] it was 0.939; in assay [17], -0.171. The composite z-score in assay [18] is 0.225; in assay [19], 0.669; in [20] it was 0.102. In addition, the z-score in [8] was 0.604 (inactive); in [12], 0.0995 (inactive); in assay [13], 0.114 (inactive); in assay [14] it was -0.0032 (inactive); in assay [16], 0.0464 (inactive).
